Tested on: Vero E6 infected with SARS-CoV-2
Experiment: inhibition of SARS-CoV-2 cytopathic effect; higher = more antiviral protection, active = above 15
Conditions: 48 h

Measured: inhibition of SARS-CoV-2 cytopathic effect

N[C@@H]1CCCN(c2c(/C=C3\SC(=O)NC3=O)cccc2-c2ccccc2)C1
inactive: 1 nM 3.5% | 8.33 nM -3.14% | 100 nM -1.57% | 833.33 nM -0.89% | 10000 nM 0%

Cn1cc(-c2cnn3c(N)c(Br)c([C@@H]4CCCNC4)nc23)cn1
inactive: 1 nM 0.61% | 8.33 nM 0.92% | 100 nM 2.32% | 833.33 nM 2.1% | 10000 nM 0.48%

CC(C)(C)Sc1c(CC(C)(C)C(=O)O)n(Cc2ccc(Cl)cc2)c2ccc(OCc3ccc4ccccc4n3)cc12 [quiflapon]
inactive: 1 nM 1.81% | 8.33 nM 0.25% | 100 nM -1.43% | 833.33 nM 1.93% | 10000 nM 1.66%

CCCCN(CCCC)C(=O)CN1C[C@H](c2ccc3c(c2)OCO3)[C@@H](C(=O)O)[C@@H]1c1ccc(OC)cc1 [atrasentan]
inactive: 1 nM 0.53% | 8.33 nM 1.72% | 100 nM 1.15% | 833.33 nM 2.37% | 10000 nM 1.46%

Cc1cc(-c2ccc(/N=N/c3ccc4c(S(=O)(=O)O)cc(S(=O)(=O)O)c(N)c4c3O)c(C)c2)ccc1/N=N/c1ccc2c(S(=O)(=O)O)cc(S(=O)(=O)O)c(N)c2c1O [evans-blue]
inactive: 1 nM -1.16% | 8.33 nM -4.89% | 100 nM 2.16% | 833.33 nM -0.35% | 10000 nM -17.6%

COc1ncc2cc(C(=O)Nc3cc(C(=O)NCc4cccc(Cl)c4)ccc3Cl)c(=O)[nH]c2n1
inactive: 1 nM -2.51% | 8.33 nM 1.46% | 100 nM 0.99% | 833.33 nM 0.54% | 10000 nM 2.62%

FC(F)(F)c1ccc(CNc2ccc(Cc3c[nH]c4ncccc34)cn2)cc1
inactive: 1 nM 3.02% | 8.33 nM 0.15% | 100 nM 0.15% | 833.33 nM -0.39% | 10000 nM -1.01%

CCn1c(=O)/c(=C2\Sc3ccccc3N2C)s/c1=C\c1cccc[n+]1CC
inactive: 1 nM -0.41% | 8.33 nM 2.22% | 100 nM -0.82% | 833.33 nM -0.9% | 10000 nM -6.25%

CNC(=O)c1cc(Oc2ccc(NC(=O)Nc3cc(C(C)(C)C)nn3-c3ccc4ncccc4c3)c(F)c2)ccn1 [rebastinib]
inactive: 1 nM -1.46% | 8.33 nM 0.18% | 100 nM 1.77% | 833.33 nM 5.75% | 10000 nM 8.96%

CCCCCCCCCCCCCCCCCCN(CCCCCCCCCCCCCCCCCC)CCCN(CCO)CCO [avridine]
inactive: 1 nM -9.9% | 8.33 nM -6.98% | 100 nM -5.76% | 833.33 nM -5.17% | 10000 nM -10.1%

Cc1cc(N2CCN([C@@H]3CN[C@H](C(=O)N4CCSC4)C3)CC2)n(-c2ccccc2)n1 [teneligliptin]
inactive: 1 nM 0.52% | 8.33 nM 1.21% | 100 nM 1% | 833.33 nM 1.12% | 10000 nM -2.67%

O=[N+]([O-])c1cc(Cl)ccc1S(=O)(=O)N1CCN(Cc2ccccc2)CC1
inactive: 1 nM 2.15% | 8.33 nM 2.13% | 100 nM -0.96% | 833.33 nM 3.68% | 10000 nM -1.65%

Oc1ccc2c3c1O[C@H]1c4[nH]c5ccccc5c4C[C@@]4(O)[C@@H](C2)N(CC2CC2)CC[C@]314 [naltrindole]
inactive: 1 nM 1.74% | 8.33 nM 3.59% | 100 nM 1.09% | 833.33 nM 0.82% | 10000 nM -3.58%

COc1c(C)c2c(c(O)c1C/C=C(\C)CCC(=O)O)C(=O)OC2 [mycophenolic-acid]
inactive: 1 nM -0.65% | 8.33 nM -1.16% | 100 nM 0.96% | 833.33 nM 2.06% | 10000 nM 12.9%

c1ccc2c(c1)CN1CCCC1=N2 [desoxypeganine]
inactive: 1 nM -4.75% | 8.33 nM -3.18% | 100 nM -1.21% | 833.33 nM -2.32% | 10000 nM -1.54%

Cn1ccc2cc3c(cc21)CCN3C(=O)Nc1cccnc1
inactive: 1 nM 1.1% | 8.33 nM 0.1% | 100 nM 1.8% | 833.33 nM 0.79% | 10000 nM 2.05%

CN1CCC(NC(=O)c2cc(-c3c(O)cc(O)cc3Oc3ccc([N+](=O)[O-])cc3)on2)CC1
inactive: 1 nM 0.32% | 8.33 nM 0.21% | 100 nM 3.95% | 833.33 nM -1.5% | 10000 nM -5.98%

COCCOc1ccc2c(c1)ncn2-c1ccc2cccc(N3CCC(N)CC3)c2n1
inactive: 1 nM -0.92% | 8.33 nM 2.04% | 100 nM 0.64% | 833.33 nM 1.12% | 10000 nM -2.22%

C[C@@H]1CC[C@@]2(NC1)O[C@H]1C[C@H]3[C@@H]4CC=C5C[C@@H](O[C@@H]6O[C@H](CO)[C@@H](O[C@@H]7O[C@@H](C)[C@H](O)[C@@H](O)[C@H]7O)[C@H](O)[C@H]6O[C@@H]6O[C@@H](C)[C@H](O)[C@@H](O)[C@H]6O)CC[C@]5(C)[C@H]4CC[C@]3(C)[C@H]1[C@@H]2C [solamargine]
inactive: 1 nM -1.13% | 8.33 nM -0.16% | 100 nM 0.07% | 833.33 nM -3.82% | 10000 nM -15.1%

c1ccc(Cn2c(-c3ccc(OC[C@H](C4CCNCC4)n4c(-c5ccccc5)nc5ccccc54)cc3)nc3ccccc32)cc1 [deltarasin]
inactive: 1 nM -4.79% | 8.33 nM -0.65% | 100 nM -1.55% | 833.33 nM -1.93% | 10000 nM -33.6%

CC(C)C[C@H](NC(=O)[C@@H]1CCCN1)C(=O)NCC(N)=O [prolylleucylglycinamide]
inactive: 1 nM 0.63% | 8.33 nM 2.46% | 100 nM 1.44% | 833.33 nM 0.51% | 10000 nM 1.22%

Cc1cccn2c(=O)c(-c3nnn[nH]3)cnc12 [pemirolast]
inactive: 1 nM -0.01% | 8.33 nM 0.57% | 100 nM 0.12% | 833.33 nM 3.15% | 10000 nM -1.12%

CC(C)(Sc1ccncc1-c1ccc(C#N)c2ccccc12)C(=O)O [verinurad]
inactive: 1 nM -0.56% | 8.33 nM 1.54% | 100 nM 0.77% | 833.33 nM -0.34% | 10000 nM 1.75%

CC1(C)OC[C@@H](COC(=O)CCc2ccc(OC[C@@H](O)CNCCNC(=O)N3CCOCC3)cc2)O1 [landiolol]
inactive: 1 nM -7.81% | 8.33 nM -4.59% | 100 nM -1.18% | 833.33 nM -1.43% | 10000 nM -1.67%

C[C@H](Nc1cc2c(-c3ccc4c(c3)OCO4)noc2cn1)c1ccccc1
inactive: 1 nM 0.3% | 8.33 nM -0.01% | 100 nM -0.1% | 833.33 nM -0.91% | 10000 nM -1.26%

Cc1ccc(NC(=O)C(C)C)cc1C1CCN(Cc2ccc(Oc3ccc(F)c(F)c3)cc2)CC1
inactive: 1 nM -0.1% | 8.33 nM -1.41% | 100 nM -2.07% | 833.33 nM -4.89% | 10000 nM -10.5%

O=C[C@H](O)[C@@H](O)[C@H](O)CO [xylose]
inactive: 1 nM 2.36% | 8.33 nM 1.7% | 100 nM -0.84% | 833.33 nM -1.64% | 10000 nM -4.41%

CC(=O)N(CC(O)CN(C(C)=O)c1c(I)c(C(=O)NCC(O)CO)c(I)c(C(=O)NCC(O)CO)c1I)c1c(I)c(C(=O)NCC(O)CO)c(I)c(C(=O)NCC(O)CO)c1I (stereo not given) [iodixanol]
inactive: 1 nM -1.14% | 8.33 nM 3.23% | 100 nM 2.34% | 833.33 nM -0.66% | 10000 nM -1.88%

Cn1c(CNc2ccc(C(=N)N)cc2)nc2cc(C(=O)N(CCC(=O)O)c3ccccn3)ccc21 [dabigatran]
inactive: 1 nM -0.46% | 8.33 nM 1.73% | 100 nM -0.12% | 833.33 nM 0.58% | 10000 nM 3.34%

CC(=O)OCC(=O)[C@@]12OC3(CCCC3)O[C@@H]1C[C@H]1[C@@H]3CCC4=CC(=O)C=C[C@]4(C)[C@@]3(F)[C@@H](O)C[C@@]12C [amcinonide]
inactive: 1 nM -1.51% | 8.33 nM -0.7% | 100 nM -1.46% | 833.33 nM -0.87% | 10000 nM -3.21%

Brc1c(NC2=NCCN2)ccc2nccnc12 [brimonidine]
inactive: 1 nM 4.55% | 8.33 nM 0.66% | 100 nM 0.75% | 833.33 nM 2.72% | 10000 nM 0.94%

CCc1cc2c(c(CC)n1)CCC(=O)N2Cc1ccc(-c2ccccc2-c2nnn[nH]2)cc1
inactive: 1 nM -4.46% | 8.33 nM -5.09% | 100 nM -2.79% | 833.33 nM -3.64% | 10000 nM -0.49%

O=C(Nc1ccccc1-c1cn2c(CN3CCNCC3)csc2n1)c1cnc2ccccc2n1
inactive: 1 nM 0.17% | 8.33 nM 1.58% | 100 nM -0.07% | 833.33 nM -3.31% | 10000 nM -26.2%

COc1cc(N2CCC(N)CC2)ccc1Nc1ncc(Cl)c(-c2c[nH]c3ccccc23)n1
inactive: 1 nM -1% | 8.33 nM 0.49% | 100 nM -1.87% | 833.33 nM -3.58% | 10000 nM -8.45%

CCOCCn1c(N2CCCN(C)CC2)nc2ccccc21 [emedastine]
inactive: 1 nM -2.21% | 8.33 nM 0.36% | 100 nM -2.49% | 833.33 nM 1.46% | 10000 nM -0.01%

CN(CCOc1ccc(NS(C)(=O)=O)cc1)CCc1ccc(NS(C)(=O)=O)cc1 [dofetilide]
inactive: 1 nM -2.98% | 8.33 nM -1.43% | 100 nM -1.55% | 833.33 nM -0.28% | 10000 nM -0.36%

O=[N+]([O-])c1cc2nc(O)c(O)nc2cc1[N+](=O)[O-]
inactive: 1 nM -4.28% | 8.33 nM -0.96% | 100 nM -0.81% | 833.33 nM -1.99% | 10000 nM 0.49%

Source: the supplement of paper PMC13380429
